Assay results from PubChem BioAssay (NCI).
The panel holds about 79,000 compounds, 15% with a hit somewhere; the sample as a whole holds those more often. Unmarked numbers belong to inactive results. Calls of active or inactive are those of the source. No stated cut-off is given here; in the data, active means growth inhibition above about 70%; inactive means the rest.

Experiment: NCI Yeast Anticancer Drug Screen. Data for the sgs1 mgt1 strain (AID 161);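 further: 0% = growth of cultures given vehicle only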
Conditions: S. cerevisiae sgs1 mgt1 strain, at 5.0 µM (retest, dose inferred, filed as 0.5), hits give high values
In short: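 Yeast cells carrying a defined DNA-repair defect were exposed to test compounds. Growth inhibition was measured relative to vehicle-treated controls.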

For `COc1ccc2c(Cc3cc(Cl)ccc3O)cncc2c1O`, which growth inhibition is on record?
The growth inhibition was -5%.

With `Cc1ccc(NNC2=NC(=S)NC(=O)C2)cc1` as the compound, how does the growth inhibition read?
Its growth inhibition is 18%.

Which growth inhibition does the source give for `CC#CC(=O)Nc1ccccc1CC(c1c[nH]c2ccccc12)c1c[nH]c2ccccc12` here?
The growth inhibition was 40%.

Which growth inhibition does the source give for `COC(=O)c1c2oc3c(C(=O)OC)cccc3nc-2cc(N)c1=O` here?
Its growth inhibition is 6%.

Which growth inhibition does the source give for `CCCCCC(=O)NNc1ccccc1` here?
The growth inhibition was 5%.

Which growth inhibition does the source give for `CN(C)CCNc1ccc2nnn3c4ccc(O)cc4c(=O)c1c23` here?
The growth inhibition was 12%.

For `COc1ccc2c(c1)C(=O)C[C@@H]1[C@](C)(C#N)CCC[C@]21C`, which growth inhibition is on record?
Its growth inhibition is 3%.

Which growth inhibition does the source give for `CCC(=O)c1cc2ccccc2c2ccccc12` here?
The growth inhibition was 0%.

With `O=C1OCCCOC(=O)c2cc(ccc2O)OCC#CC#CCOc2ccc(O)c1c2` as the compound, how does the growth inhibition read?
The growth inhibition was -1%.

For `Nc1nc(Cl)cc(NCC2(CO)CC(CCCc3ccccc3)C2)n1` (stereo not given), which growth inhibition is on record?
The growth inhibition was 6%.

For `NNC(=S)Nc1ccccc1`, which growth inhibition is on record?
Its growth inhibition is -1%.

With `CCOC(=O)c1ccc(N=Cc2cc(Cl)cc(Cl)c2O)cc1` as the compound, how does the growth inhibition read?
The growth inhibition was 28%.

Which growth inhibition does the source give for `CC(C(=O)N1C(=O)N(C(=O)C(C)C(O)c2ccccc2)C(c2ccccc2)C1c1ccccc1)C(O)c1ccccc1` (stereo not given) here?
The growth inhibition was -9%.

For `CC(C)(C)CC(C)(C)N[P+](NC(C)(C)CC(C)(C)C)(NC(C)(C)CC(C)(C)C)NC(C)(C)CC(C)(C)C`, which growth inhibition is on record?
The growth inhibition was 81% (active).

Which growth inhibition does the source give for `C/C(=N\NC(=S)N1CCCC1)c1cnccn1` here?
Its growth inhibition is 77% (active).

With `N=C(N)c1ccc(OCCCCOc2ccc(N)cc2Cl)cc1` as the compound, how does the growth inhibition read?
Its growth inhibition is 3%.

Which growth inhibition does the source give for `CCCCCC(CN(C)C)C(O)/C=C\c1ccccc1` (stereo not given) here?
The growth inhibition was -10%.

Which growth inhibition does the source give for `CC1(CO)CCCC2(C)C3=C(CCCC3)CCC12` (stereo not given) here?
The growth inhibition was -60%.

Which growth inhibition does the source give for `O=C(CCCl)Nc1cc2ccccc2oc1=O` here?
The growth inhibition was -10%.

For `O=[N+]([O-])c1ccccc1N=Nc1c(O)[nH]c2cccc(C(F)(F)F)c12`, which growth inhibition is on record?
Its growth inhibition is 60%.

With `CCCCCCCCC1OC1CCCCCCCC(=O)OCC1CO1` (stereo not given) as the compound, how does the growth inhibition read?
Its growth inhibition is 1%.

For `CCN(CC)CCNc1ccc(C)c2sc3c(OC)cccc3c(=O)c12`, which growth inhibition is on record?
Its growth inhibition is -3%.

With `OC(CCN1CCOCC1)c1ccc(Sc2ccccc2)cc1` (stereo not given) as the compound, how does the growth inhibition read?
Its growth inhibition is 61%.

Which growth inhibition does the source give for `[Cl-].[La+3].[O-]/N=C(\c1ccccc1)c1ccccn1.[O-]/N=C(\c1ccccc1)c1ccccn1.[O-]/N=C(\c1ccccc1)c1ccccn1` here?
Its growth inhibition is 31%.

For `COc1ccc(NC(=O)CSC(N)=O)cc1`, which growth inhibition is on record?
Its growth inhibition is 3%.

With `Fc1cccc(CSc2ncnc3c2ncn3C2CCCS2)c1` (stereo not given) as the compound, how does the growth inhibition read?
Its growth inhibition is 6%.

Which growth inhibition does the source give for `CC/C(=C(\CC)c1ccc(OCCN2CCOCC2)cc1)c1ccc(OCCN2CCOCC2)cc1` here?
The growth inhibition was 67%.

For `O=[N+]([O-])c1c(Cl)ccc2nsnc12`, which growth inhibition is on record?
The growth inhibition was -14%.

Which growth inhibition does the source give for `COc1ccccc1NC(=O)/C(=C\N1C(=O)/C(=C/c2cc(OC)c(OC)c(OC)c2)SC1=S)C(C)=O` here?
The growth inhibition was -8%.

With `O=CNC(CCCC(=O)O)Cc1cc2ccccc2c2ccccc12` (stereo not given) as the compound, how does the growth inhibition read?
The growth inhibition was 5%.

Which growth inhibition does the source give for `C=C1CC2(CCCC3(CC(=C)C(=O)O3)C2(C)C)OC1=O` (stereo not given) here?
The growth inhibition was 57%.

Which growth inhibition does the source give for `CCOC(=O)Nc1cc(NC(C)/C(=N/O)c2ccccc2)c([N+](=O)[O-])c(N)n1` (stereo not given) here?
Its growth inhibition is 1%.

Which growth inhibition does the source give for `O=C(N=Nc1cccc(Cl)c1)NNc1cccc(Cl)c1` here?
Its growth inhibition is -9%.

For `Oc1ccc2c(ccc3ccccc32)c1`, which growth inhibition is on record?
The growth inhibition was 0%.

With `CCc1cccc(C(C)(C)C)c1NC(=S)/N=C/C(C(=O)c1ccccc1)=C(\O)c1ccccc1` as the compound, how does the growth inhibition read?
The growth inhibition was -10%.

For `NC(=S)N/N=C/c1cn(CCCl)c2ccccc12`, which growth inhibition is on record?
The growth inhibition was -17%.

With `COC1=Nc2ccccc2S(=O)(=O)C=C1` as the compound, how does the growth inhibition read?
The growth inhibition was 2%.

With `O=C1C2C3C=CC(C3)C2C(=NS(=O)(=O)c2ccccc2)C2C3C=CC(C3)C12` (stereo not given) as the compound, how does the growth inhibition read?
The growth inhibition was 3%.

For `NC(=Nc1ccccc1)c1ccc2c(c1)c1c(n2Cc2ccccc2)CCCC1`, which growth inhibition is on record?
The growth inhibition was -5%.

For `NN=C(CC(O)(C(F)(F)Cl)C(F)(F)Cl)CC(O)(C(F)(F)Cl)C(F)(F)Cl`, which growth inhibition is on record?
The growth inhibition was 26%.

Same assay, conditions: S. cerevisiae sgs1 mgt1 strain, at 50.0 µM (retest, dose inferred, filed as 5.0), hits give high values

Which growth inhibition does the source give for `COc1ccc2c(Cc3cc(Cl)ccc3O)cncc2c1O` here?
Its growth inhibition is 51%.

With `Cc1ccc(NNC2=NC(=S)NC(=O)C2)cc1` as the compound, how does the growth inhibition read?
Its growth inhibition is 97% (active).

For `CC#CC(=O)Nc1ccccc1CC(c1c[nH]c2ccccc12)c1c[nH]c2ccccc12`, which growth inhibition is on record?
Its growth inhibition is 40%.

For `COC(=O)c1c2oc3c(C(=O)OC)cccc3nc-2cc(N)c1=O`, which growth inhibition is on record?
The growth inhibition was 22%.

For `CCCCCC(=O)NNc1ccccc1`, which growth inhibition is on record?
The growth inhibition was 48%.

For `CN(C)CCNc1ccc2nnn3c4ccc(O)cc4c(=O)c1c23`, which growth inhibition is on record?
The growth inhibition was 23%.

Which growth inhibition does the source give for `COc1ccc2c(c1)C(=O)C[C@@H]1[C@](C)(C#N)CCC[C@]21C` here?
The growth inhibition was 19%.

With `CCC(=O)c1cc2ccccc2c2ccccc12` as the compound, how does the growth inhibition read?
Its growth inhibition is 40%.

With `O=C1OCCCOC(=O)c2cc(ccc2O)OCC#CC#CCOc2ccc(O)c1c2` as the compound, how does the growth inhibition read?
Its growth inhibition is -3%.

For `Nc1nc(Cl)cc(NCC2(CO)CC(CCCc3ccccc3)C2)n1` (stereo not given), which growth inhibition is on record?
Its growth inhibition is 12%.

With `NNC(=S)Nc1ccccc1` as the compound, how does the growth inhibition read?
The growth inhibition was 1%.

Which growth inhibition does the source give for `CCOC(=O)c1ccc(N=Cc2cc(Cl)cc(Cl)c2O)cc1` here?
Its growth inhibition is 84% (active).

Which growth inhibition does the source give for `CC(C(=O)N1C(=O)N(C(=O)C(C)C(O)c2ccccc2)C(c2ccccc2)C1c1ccccc1)C(O)c1ccccc1` (stereo not given) here?
Its growth inhibition is 91% (active).

With `CC(C)(C)CC(C)(C)N[P+](NC(C)(C)CC(C)(C)C)(NC(C)(C)CC(C)(C)C)NC(C)(C)CC(C)(C)C` as the compound, how does the growth inhibition read?
Its growth inhibition is 99% (active).

With `C/C(=N\NC(=S)N1CCCC1)c1cnccn1` as the compound, how does the growth inhibition read?
The growth inhibition was 98% (active).

Which growth inhibition does the source give for `N=C(N)c1ccc(OCCCCOc2ccc(N)cc2Cl)cc1` here?
The growth inhibition was 98% (active).

For `CCCCCC(CN(C)C)C(O)/C=C\c1ccccc1` (stereo not given), which growth inhibition is on record?
Its growth inhibition is -22%.

For `CC1(CO)CCCC2(C)C3=C(CCCC3)CCC12` (stereo not given), which growth inhibition is on record?
The growth inhibition was 96% (active).

For `O=C(CCCl)Nc1cc2ccccc2oc1=O`, which growth inhibition is on record?
The growth inhibition was 23%.

Which growth inhibition does the source give for `O=[N+]([O-])c1ccccc1N=Nc1c(O)[nH]c2cccc(C(F)(F)F)c12` here?
The growth inhibition was 90% (active).

With `CCCCCCCCC1OC1CCCCCCCC(=O)OCC1CO1` (stereo not given) as the compound, how does the growth inhibition read?
The growth inhibition was -10%.

For `CCN(CC)CCNc1ccc(C)c2sc3c(OC)cccc3c(=O)c12`, which growth inhibition is on record?
Its growth inhibition is 22%.

With `OC(CCN1CCOCC1)c1ccc(Sc2ccccc2)cc1` (stereo not given) as the compound, how does the growth inhibition read?
The growth inhibition was 59%.

With `[Cl-].[La+3].[O-]/N=C(\c1ccccc1)c1ccccn1.[O-]/N=C(\c1ccccc1)c1ccccn1.[O-]/N=C(\c1ccccc1)c1ccccn1` as the compound, how does the growth inhibition read?
The growth inhibition was 68%.

For `COc1ccc(NC(=O)CSC(N)=O)cc1`, which growth inhibition is on record?
Its growth inhibition is 18%.

With `Fc1cccc(CSc2ncnc3c2ncn3C2CCCS2)c1` (stereo not given) as the compound, how does the growth inhibition read?
Its growth inhibition is 92% (active).

With `CC/C(=C(\CC)c1ccc(OCCN2CCOCC2)cc1)c1ccc(OCCN2CCOCC2)cc1` as the compound, how does the growth inhibition read?
Its growth inhibition is 88% (active).

Which growth inhibition does the source give for `O=[N+]([O-])c1c(Cl)ccc2nsnc12` here?
The growth inhibition was 98% (active).

For `COc1ccccc1NC(=O)/C(=C\N1C(=O)/C(=C/c2cc(OC)c(OC)c(OC)c2)SC1=S)C(C)=O`, which growth inhibition is on record?
Its growth inhibition is 35%.

For `O=CNC(CCCC(=O)O)Cc1cc2ccccc2c2ccccc12` (stereo not given), which growth inhibition is on record?
Its growth inhibition is 11%.

Which growth inhibition does the source give for `C=C1CC2(CCCC3(CC(=C)C(=O)O3)C2(C)C)OC1=O` (stereo not given) here?
The growth inhibition was 97% (active).

Which growth inhibition does the source give for `CCOC(=O)Nc1cc(NC(C)/C(=N/O)c2ccccc2)c([N+](=O)[O-])c(N)n1` (stereo not given) here?
Its growth inhibition is 69%.

For `O=C(N=Nc1cccc(Cl)c1)NNc1cccc(Cl)c1`, which growth inhibition is on record?
The growth inhibition was 91% (active).

Which growth inhibition does the source give for `Oc1ccc2c(ccc3ccccc32)c1` here?
Its growth inhibition is 91% (active).

With `CCc1cccc(C(C)(C)C)c1NC(=S)/N=C/C(C(=O)c1ccccc1)=C(\O)c1ccccc1` as the compound, how does the growth inhibition read?
The growth inhibition was 43%.

For `NC(=S)N/N=C/c1cn(CCCl)c2ccccc12`, which growth inhibition is on record?
The growth inhibition was 63%.

With `COC1=Nc2ccccc2S(=O)(=O)C=C1` as the compound, how does the growth inhibition read?
The growth inhibition was 89% (active).

With `O=C1C2C3C=CC(C3)C2C(=NS(=O)(=O)c2ccccc2)C2C3C=CC(C3)C12` (stereo not given) as the compound, how does the growth inhibition read?
The growth inhibition was 14%.

With `NC(=Nc1ccccc1)c1ccc2c(c1)c1c(n2Cc2ccccc2)CCCC1` as the compound, how does the growth inhibition read?
Its growth inhibition is 99% (active).

Which growth inhibition does the source give for `NN=C(CC(O)(C(F)(F)Cl)C(F)(F)Cl)CC(O)(C(F)(F)Cl)C(F)(F)Cl` here?
Its growth inhibition is 99% (active).
